Reference: PubChem BioAssay (Tox21)
Records with an inconclusive call do not appear. The source made the active and inactive calls. Unless noted, calls come from the whole dose curve; as a rule, active = well fitted curve in the direction sought with a large enough effect in the repeat runs; inconclusive = weak or mixed curves; inactive = no such curve, though single readings can be large; an effect the other way counts as inactive or inconclusive.

Assays:
[1] = A CellTox Green Cytotoxicity Assay to monitor cytotoxicity in HEK293 cells - 32 hour (AID 1224881); note: nearly all actives have a fitted effect of over 40% in size
Summary of the method: (§1)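 Fluorescence from a DNA-binding dye excluded by viable cells was measured repeatedly in the same HEK293 wells (600 cells/well) during continuous compound exposure at 37 C. Each assay gives one read point: 0, 8, 16, 24, 32 or 40 h.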

[2] = A CellTox Green Cytotoxicity Assay to monitor cytotoxicity in HepG2 cells - 0 hour (AID 1224882); note: nearly all actives have a fitted effect of over 35% in size
Summary of the method: (§2)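 Real-time cytotoxicity: fluorescence of a cell-impermeant cyanine dye binding DNA of dead HepG2 cells, measured repeatedly (0–40 h) during compound exposure at 37 C. Cells seeded 600/well with reagent, dosed after 5 h.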

[3] = A CellTox Green Cytotoxicity Assay to monitor cytotoxicity in HepG2 cells - 32 hour (AID 1224883); note: nearly all actives have a fitted effect of over 50% in size
Summary of the method: as §2

[4] = A CellTox Green Cytotoxicity Assay to monitor cytotoxicity in HEK293 cells - 8 hour (AID 1224884); note: nearly all actives have a fitted effect of over 35% in size
Summary of the method: as §1

[5] = qHTS RealTime-Glo MT Cell Viability Assay in HepG2 cells - 16 hour (AID 1224885); note: nearly all actives have a fitted effect of over 50% in size
Summary of the method: (§3)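 Tox21 10K library screened in qHTS format on HepG2 cells carrying RealTime-Glo reagents. Compounds were added after a 5 h preincubation, and the luminescent signal from continuous culture was measured repeatedly during 40 h treatment.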

[6] = qHTS RealTime-Glo MT Cell Viability Assay in HEK293 cells - 24 hour (AID 1224886); note: nearly all actives have a fitted effect of over 50% in size; note: potency is the fitted concentration of half-maximal effect
Summary of the method: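 Luminescence generated by NanoLuc from substrate produced by living HEK293 cells served as the viability signal. Each value reflects the reading at its stated time point during continuous 40 h compound exposure at 37 C.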

[7] = qHTS RealTime-Glo MT Cell Viability Assay in HEK293 cells - 8 hour (AID 1224887); note: nearly all actives have a fitted effect of over 50% in size; note: potency is the fitted concentration of half-maximal effect
Summary of the method: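 Luminescence, which tracks viable cell number through reduction of the prosubstrate to a NanoLuc substrate, was read over continuous 37 C culture. Cells (600/well) were premixed with reagent and rested 5 h before 23 nL of compound in DMSO was pinned.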

[8] = A CellTox Green Cytotoxicity Assay to monitor cytotoxicity in HEK293 cells - 16 hour (AID 1224888); note: nearly all actives have a fitted effect of over 35% in size
Summary of the method: as §1

[9] = qHTS RealTime-Glo MT Cell Viability Assay in HepG2 cells - 0 hour (AID 1224889); note: nearly all actives have a fitted effect of over 50% in size
Summary of the method: as §3

[10] = A CellTox Green Cytotoxicity Assay to monitor cytotoxicity in HepG2 cells - 8 hour (AID 1224890); note: nearly all actives have a fitted effect of over 45% in size
Summary of the method: as §2

[11] = qHTS assay to identify small molecule antagonists of the estrogen receptor alpha (ER-alpha) signaling pathway using the BG1 cell line in the presence of 0.1 nM 17-beta-estradiol - cell viability counter screen (AID 1259241); note: nearly all actives have a fitted effect of over 40% in size
Summary of the method: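 Cells were plated and left 24 hr, compounds in DMSO were pinned in, 17beta-estradiol was added to 0.1 nM final, and after 22 hr CellTiter-Fluor reagent was added for 30 min before fluorescence was read.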

[12] = qHTS assay to identify small molecule antagonists of the androgen receptor (AR) signaling pathway using the MDA cell line in the presence of 0.5 nM R1881 - cell viability counter screen (AID 1259242); note: nearly all actives have a fitted effect of over 45% in size
Summary of the method: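 Live-cell protease activity was measured by CellTiter-Fluor fluorescence after 30 min. Before that, MDA-kb2 MMTV-luciferase cells had 16 hr at 37C without CO2, exposed to test compounds and 0.5 nM R1881 final.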

[13] = biological target: Estrogen receptor (Homo sapiens) (UniProt P03372); test: qHTS assay to identify small molecule antagonists of the estrogen receptor alpha (ER-alpha) signaling pathway using the BG1 cell line in the presence of 0.1 nM 17-beta-estradiol (AID 1259244); note: nearly all actives have a fitted effect of over 50% in size
Summary of the method: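 Luciferase luminescence (ONE-Glo, 30 min at room temperature) was read after 22 hr at 37C exposure to compounds plus 17beta-estradiol at 0.1 nM final. Cells were VM7Luc4E2 with endogenous ER-alpha and an ERE-driven luciferase, pre-cultured 5 days in hormone-depleted medium.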

[14] = qHTS assay to identify small molecule HDAC inhibitors (AID 1259364); note: top concentration of the series differs between compounds; nearly all actives have a fitted effect of over 45% in size
Summary of the method: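 Luminescence read after 30 min room-temperature HDAC-Glo incubation measures cellular class I/II HDAC activity. Compounds were applied for 2 hr at 37 C to HCT-116 wild-type cells seeded the day before.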

[15] = qHTS assay to identify small molecule HDAC inhibitors - cell viability counter screen (AID 1259365)
Summary of the method: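 Counter screen in wild-type HCT-116 cells: compounds dissolved in DMSO are pin-transferred onto overnight-plated cells and left 2hr at 37C. ATP-based CellTiter-Glo luminescence then measures viable cells.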

[16] = qHTS assay to identify small molecule agonists of the sonic hedgehog signaling (Shh) pathway - cell viability counter screen (AID 1259366); note: nearly all actives have a fitted effect of over 50% in size; note: potency is the fitted concentration of half-maximal effect
Summary of the method: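 Cells are plated at 2,000 per well and left 4hr at 37C, 5% CO2 before compound addition. After 23hr of treatment, CellTiter-Fluor reagent is added for 1hr at 37C and fluorescence is measured.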

[17] = qHTS assay to identify small molecule antagonists of the sonic hedgehog signaling (Shh) pathway - cell viability counter screen (AID 1259367); note: nearly all actives have a fitted effect of over 55% in size; note: potency is the fitted concentration of half-maximal effect
Summary of the method: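 Tox21 library chemicals were tested on a Gli1-Luc NIH/3T3 clone (2,000 cells/well) stimulated by conditioned medium; viability was quantified as fluorescence from CellTiter-Fluor reagent added at 23 hr.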

[18] = qHTS assay to identify small molecule agonists of the sonic hedgehog signaling (Shh) pathway (AID 1259368; calls by dose curve;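 note: NIH/3T3-derived 3T3Gli1-Luc cells carrying a stable Gli1-driven firefly luciferase reporter; series mostly up to about 92 µM; nearly all actives have a fitted effect of over 15% in size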)
Summary of the method: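 Luminescence was read after 30 min at room temperature with luciferase reagent. Before that, 3T3Gli1-Luc cells (NIH/3T3 clone, stable Gli1-Luc reporter; 2,000/well) were exposed to compounds for 24 hr at 37C, 5% CO2, compounds being added 4 hr post-plating.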

[19] = qHTS assay to identify small molecule phospholipidosis (PLD) inducers (AID 1259344; active = well fitted curve in the direction sought with a large enough effect; an effect the other way counts as inactive or inconclusive)
Summary of the method: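 Image-based: LipidTOX Red pit count/intensity per well and per cell; HepG2, 24 h compound at 37 C, PFA fixation, Hoechst counterstain.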

Measured: Potency

Sequence of Estrogen receptor (Homo sapiens) (P03372 whole entry, looked up): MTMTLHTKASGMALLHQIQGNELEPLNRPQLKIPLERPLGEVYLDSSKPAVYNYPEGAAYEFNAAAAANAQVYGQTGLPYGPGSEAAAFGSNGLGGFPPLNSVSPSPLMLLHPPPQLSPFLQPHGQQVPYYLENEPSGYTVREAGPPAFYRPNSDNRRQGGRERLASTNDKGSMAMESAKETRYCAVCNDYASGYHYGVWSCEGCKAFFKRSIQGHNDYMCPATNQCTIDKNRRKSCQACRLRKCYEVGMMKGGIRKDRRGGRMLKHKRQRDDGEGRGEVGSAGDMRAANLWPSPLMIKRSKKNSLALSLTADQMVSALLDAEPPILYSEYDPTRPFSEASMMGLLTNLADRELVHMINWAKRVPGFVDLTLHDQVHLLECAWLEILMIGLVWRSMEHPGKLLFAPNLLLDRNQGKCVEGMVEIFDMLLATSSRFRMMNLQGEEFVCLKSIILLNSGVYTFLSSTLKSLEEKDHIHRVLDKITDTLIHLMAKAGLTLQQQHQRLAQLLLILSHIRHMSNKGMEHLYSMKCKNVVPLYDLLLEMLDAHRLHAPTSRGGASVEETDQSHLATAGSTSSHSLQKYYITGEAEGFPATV

CC(Cc1ccc(OCC(=O)O)cc1)NCC(O)c1csc(C(F)(F)F)n1 (stereo not given)
active: [16] 6.11 µM | [17] 3.86 µM
not listed: [19]
inactive: all other assays above

BrCC(Br)(Br)Br
active: [6] 45.3 µM | [7] 16.1 µM
not listed: [19]
inactive: all other assays above

CC(C)=CC1C(C(=O)OC(C#N)c2cccc(Oc3ccccc3)c2)C1(C)C (stereo not given)
not listed: [13] | [19]
inactive: all other assays above

CCOC(=O)CCN(SN(C)C(=O)Oc1cccc2c1OC(C)(C)C2)C(C)C
not listed: [19]
inactive: all other assays above

CCCCn1cc[n+](C)c1 (tested in a mixture with another compound)
not listed: [13] | [19]
inactive: all other assays above

CCCCn1cc[n+](C)c1.[Cl][Fe-]([Cl])([Cl])[Cl]
not listed: [13] | [16] | [19]
inactive: all other assays above

COc1nc(C)nc(NC(=O)NS(=O)(=O)c2ccccc2Cl)n1
not listed: [14] | [19]
inactive: all other assays above

N#Cc1c2ccccc2cc2ccccc12
not listed: [13] | [16] | [17] | [19]
inactive: all other assays above

CCOP(=O)(OCC)Oc1nc(Cl)c(Cl)cc1Cl
not listed: [13] | [14] | [19]
inactive: all other assays above

O=C(O)CCCCCCNC1c2ccccc2CCc2ccccc21
inactive: all assays above

CC(C)NCC(O)c1ccccc1Cl (stereo not given)
not listed: [14]
inactive: all other assays above

C=CCBr
not listed: [19]
inactive: all other assays above

CCCCCCC[CH2][Sn]([Cl])([Cl])[CH2]CCCCCCC
not listed: [18] | [19]
inactive: all other assays above

COc1ccc2c(c1OC)C(=O)O[C@@H]2[C@H]1c2cc3c(cc2CCN1C)OCO3
active: [16] 2.41 µM | [17] 3.03 µM
not listed: [11] | [13] | [19]
inactive: all other assays above
